Measurements taken from PubChem BioAssay (NCI).
Compounds without any hit were thinned out: in the full panel of roughly 83,000, 20% have a hit.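 For each line, cells grew in 96-well plates with the test compound present at a single concentration for 48 hours.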 Active and inactive are the calls of the source. Rule for the calls: active = growth percent below 10; inactive = the rest.

Assays:
Assay in all cases: NCI-60 one-dose screen, 48 h (100 = growth as untreated, 0 = no growth, -100 = all killed)
Details in all cases: 10 µM unless noted
T-47D breast = test system: T-47D breast
BT-549 breast = test system: BT-549 breast
MDA-MB-435 melanoma = test system: MDA-MB-435 melanoma
SW-620 colon = test system: SW-620 colon
MCF7 breast = test system: MCF7 breast
HCC-2998 colon = test system: HCC-2998 colon
KM12 colon = test system: KM12 colon
HCT-116 colon = test system: HCT-116 colon

Measured: growth

COc1cc(-c2ccc3c(c2)NC(=O)/C3=C\c2ccc[nH]2)ccc1O
inactive: T-47D breast 35.2% | BT-549 breast 46.5% | MDA-MB-435 melanoma 12.2% | SW-620 colon 28.8%
active: MCF7 breast 6.69% | HCC-2998 colon 1.36% | KM12 colon 1.34%

COc1ccc(O)c(N=Nc2nccs2)c1
inactive: T-47D breast 37% | BT-549 breast 95.6% | MDA-MB-435 melanoma 104% | SW-620 colon 62.3% | MCF7 breast 64.3% | HCC-2998 colon 89.4% | KM12 colon 73.3%

C=C1c2nc3ccccc3n2C=C(c2ccc(Cl)cc2)N1Cc1ccc(OC)cc1
inactive: T-47D breast 48% | BT-549 breast 97.8% | MDA-MB-435 melanoma 97.9% | SW-620 colon 92.7% | MCF7 breast 54% | HCC-2998 colon 80.4% | KM12 colon 95.4%

OC(COc1cccc2ccccc12)CN1CCN(c2ccccc2Cl)CC1 (stereo unspecified)
inactive: T-47D breast 74.5% | BT-549 breast 106% | MDA-MB-435 melanoma 100% | SW-620 colon 88.5% | MCF7 breast 105% | HCT-116 colon 71.4% | KM12 colon 99.7%

Cc1cc(N2CCN(C)CC2)nc(NC2CCCC(Nc3ccnc4cc(Cl)ccc34)C2)n1 (stereo unspecified)
active: T-47D breast -48.5% | BT-549 breast -41.9% | MDA-MB-435 melanoma -86% | SW-620 colon 2.79% | MCF7 breast -10.5% | HCC-2998 colon 8.13%
inactive: KM12 colon 10.4%

Cc1ccc(NC(=O)C2CCC(CN3CCN(C)CC3)CC2)cc1Nc1nccc(-c2cccnc2)n1 (stereo unspecified)
inactive: T-47D breast 86.2% | BT-549 breast 103% | MDA-MB-435 melanoma 93.5% | SW-620 colon 98.4% | MCF7 breast 83.8% | HCC-2998 colon 106% | KM12 colon 97.3%

CC1SC(c2ccc(N(C)C)cc2)N(NC(=O)C(O)(c2ccccc2)c2ccccc2)C1=O (stereo unspecified)
inactive: T-47D breast 87.6% | BT-549 breast 93.1% | MDA-MB-435 melanoma 84.3% | SW-620 colon 104% | MCF7 breast 118% | HCT-116 colon 80.8% | KM12 colon 87.4%

O=C(CN(C(=O)Cn1c(=O)n2nnnc2c2ccccc21)c1ccccc1C(F)(F)F)Nc1ccc(C(F)(F)F)cc1
inactive: T-47D breast 101% | BT-549 breast 95.7% | MDA-MB-435 melanoma 105% | SW-620 colon 105% | MCF7 breast 96.1% | HCC-2998 colon 106% | KM12 colon 110%

COc1cccc(-c2nc3sccn3c2-c2ccnc(NCCCNS(=O)(=O)c3cccc(Cl)c3)c2)c1
inactive: BT-549 breast 20.2% | MDA-MB-435 melanoma 37.4% | SW-620 colon 67.5% | MCF7 breast 44.4% | HCC-2998 colon 81.6% | KM12 colon 64.8%
active: T-47D breast -4.56%

NC(=NCCCC1(c2ccccc2)CCCC1)Nc1ccc(Cl)cc1
active: T-47D breast 3.02% | SW-620 colon -32.9% | HCT-116 colon 0.509%
inactive: BT-549 breast 86.8% | MDA-MB-435 melanoma 10.9% | MCF7 breast 12.4% | KM12 colon 15.2%

Cc1cc(N2CCCC2)nc(NC2CCCC(Nc3ccnc4cc(Cl)ccc34)C2)n1 (stereo unspecified)
active: T-47D breast -35.1% | BT-549 breast -57.9% | MDA-MB-435 melanoma -92.6% | SW-620 colon -58.3% | MCF7 breast -13.2% | HCC-2998 colon -40.4% | KM12 colon -62.4%

Cc1ccc(NC(=O)/C=C/c2ccccc2)c(C(N)=O)c1
active: MDA-MB-435 melanoma -45.5%
inactive: T-47D breast 27.6% | BT-549 breast 94% | SW-620 colon 22.7% | MCF7 breast 15.7% | HCC-2998 colon 80.8% | KM12 colon 14.4%

COc1ccc(C(=S)N2CCN(c3cccc(Cl)c3)CC2)cc1
inactive: T-47D breast 89.9% | BT-549 breast 90.8% | MDA-MB-435 melanoma 106% | SW-620 colon 101% | MCF7 breast 111% | HCT-116 colon 89.2% | KM12 colon 104%

O=C(O)c1ccc(NC(=O)c2ccc(-c3cccc([N+](=O)[O-])c3)o2)cc1
inactive: T-47D breast 102% | BT-549 breast 107% | MDA-MB-435 melanoma 100% | SW-620 colon 96% | MCF7 breast 89.8% | HCT-116 colon 105% | KM12 colon 99.5%

O=C1NC(=O)C(c2ccc(Cl)cc2Cl)N1 (stereo unspecified)
inactive: T-47D breast 111% | BT-549 breast 122% | MDA-MB-435 melanoma 113% | SW-620 colon 106% | MCF7 breast 101% | HCT-116 colon 103% | KM12 colon 104%

CCOc1ccc(C(C)=O)cc1NC(=O)c1cccc(-c2nnn(CC)n2)c1
inactive: T-47D breast 29.6% | BT-549 breast 58.5% | SW-620 colon 31.2% | MCF7 breast 32.5% | HCT-116 colon 19.3% | KM12 colon 23.8%
active: MDA-MB-435 melanoma -47.6%

COc1ccc(NC2=C(Sc3nc(C)cc(C)n3)C(=O)N(Cc3ccccc3)C2=O)cc1Cl
inactive: T-47D breast 41.9% [30 µM] | BT-549 breast 65.4% [30 µM] | MDA-MB-435 melanoma 86.6% [30 µM] | SW-620 colon 88.7% [30 µM] | MCF7 breast 48.4% [30 µM] | HCT-116 colon 76.9% [30 µM] | KM12 colon 99.2% [30 µM]

COc1ccc(C2Nc3c(c(C(C)(C)C)nn3-c3ccccc3)C(=O)CS2)cc1 (stereo unspecified)
inactive: T-47D breast 96.5% | BT-549 breast 122% | MDA-MB-435 melanoma 106% | SW-620 colon 107% | MCF7 breast 92.9% | HCC-2998 colon 102% | KM12 colon 98.2%

O=c1cc(CSc2nnc(-c3ccc(F)cc3)o2)c2ccc3ccccc3c2o1
inactive: T-47D breast 100% | BT-549 breast 111% | MDA-MB-435 melanoma 106% | SW-620 colon 94.5% | MCF7 breast 93.5% | HCC-2998 colon 95.4% | KM12 colon 100%

O=C(CCN1C(=O)/C(=C/c2ccc(Cl)cc2)SC1=S)NCCCN1CCOCC1
inactive: T-47D breast 90.8% | BT-549 breast 106% | MDA-MB-435 melanoma 98.9% | SW-620 colon 100% | MCF7 breast 90.1% | HCC-2998 colon 105% | KM12 colon 104%

CCC#CC[C@H](O)C/C=C1/C(=O)C=C[C@@H]1C/C=C\CCCC(=O)OC
inactive: MCF7 breast 15.1%
active: T-47D breast 5.68% | BT-549 breast -0.591% | MDA-MB-435 melanoma 1.89% | SW-620 colon -12.5% | HCT-116 colon -49.7% | KM12 colon -49%

CCCCC[C@H]1C/C=C2/C(=O)C=C[C@@H]2C/C=C\CCCC(=O)O1
active: T-47D breast -2.9% | BT-549 breast -11.2% | MDA-MB-435 melanoma -26.7% | SW-620 colon 0.0064% | MCF7 breast 0.464% | HCT-116 colon -67.6% | KM12 colon -83.6%

Cc1cc(C)nc(SC2=C(Nc3cccc(Cl)c3C)C(=O)N(Cc3ccccc3)C2=O)n1
inactive: T-47D breast 37.1% [30 µM] | BT-549 breast 48.1% [30 µM] | MDA-MB-435 melanoma 42.1% [30 µM] | SW-620 colon 65.4% [30 µM] | MCF7 breast 30.7% [30 µM] | HCT-116 colon 44.1% [30 µM] | KM12 colon 53.2% [30 µM]

Cc1oc(-c2ccc(Cl)cc2Cl)cc1C(=O)Nc1nccs1
inactive: T-47D breast 70.3% | BT-549 breast 107% | MDA-MB-435 melanoma 100% | SW-620 colon 94.4% | MCF7 breast 60.8% | HCC-2998 colon 109% | KM12 colon 98.7%

Nc1ccc(S(=O)(=O)O)c2ccc(N=Nc3ccc(N=Nc4ccc(S(=O)(=O)O)cc4)c4ccccc34)c(O)c12
inactive: T-47D breast 124% | BT-549 breast 107% | MDA-MB-435 melanoma 122% | SW-620 colon 93.5% | MCF7 breast 101% | HCC-2998 colon 105% | KM12 colon 99%

COc1cccc2c1C(=O)c1c(O)c3c(c(O)c1C2=O)C[C@](O)(C(=O)CO)C[C@H]3O[C@@H]1C[C@@H](NC(=O)CCCCCN(C)C2(c3ccc(F)cc3)CC3CCC2C3)[C@H](O)[C@@H](C)O1 (stereo partly specified)
inactive: T-47D breast 86.3% | BT-549 breast 52%
active: MDA-MB-435 melanoma -17.9% | SW-620 colon -74.9% | MCF7 breast -46.2% | HCT-116 colon -91.8% | KM12 colon -68.5%

COc1cc(/C=C/C(=O)c2cccnc2Nc2ccc(F)cc2)cc(OC)c1OC
active: MCF7 breast 8.82%
inactive: T-47D breast 61.4% | BT-549 breast 39.5% | MDA-MB-435 melanoma 28.4% | SW-620 colon 21.6% | HCT-116 colon 13.9% | KM12 colon 24.6%

Cc1[nH]c(-c2cc(N)ccc2Cl)c2c1C(=O)CCCC2
inactive: T-47D breast 19.8% | BT-549 breast 49.8% | MDA-MB-435 melanoma 15.5% | SW-620 colon 64.6% | MCF7 breast 12.8% | HCC-2998 colon 33.5% | KM12 colon 32.6%

Cc1ccc(O)c(N2C(=NCc3ccco3)NS(=O)(=O)c3cnccc32)c1
inactive: T-47D breast 110% | BT-549 breast 101% | MDA-MB-435 melanoma 91.8% | SW-620 colon 111% | MCF7 breast 101% | HCT-116 colon 99% | KM12 colon 112%

COc1ccc(-n2nc(C)c3c(Oc4ccc(NC(=O)Nc5c(Cl)cccc5Cl)cc4)ncnc32)cc1
inactive: T-47D breast 87.4% | BT-549 breast 117% | MDA-MB-435 melanoma 100% | SW-620 colon 95.7% | MCF7 breast 96.4% | HCC-2998 colon 100% | KM12 colon 100%

COc1ccc(-c2nc3ccc(-c4nc5ccc(N6CCN(C)CC6)cc5[nH]4)cc3[nH]2)cc1OC
inactive: T-47D breast 28.3% | BT-549 breast 63% | MDA-MB-435 melanoma 41.9% | SW-620 colon 49.2% | MCF7 breast 21.1% | HCT-116 colon 23.5% | KM12 colon 97.8%

C=C(C)C(=O)Nc1ccc(NC(C)C)cc1
inactive: T-47D breast 100% | BT-549 breast 156% | MDA-MB-435 melanoma 117% | SW-620 colon 105% | MCF7 breast 146% | HCT-116 colon 105% | KM12 colon 109%

O=C(CN1C(=O)/C(=C/c2ccc(Cl)cc2)SC1=S)NCCCN1CCOCC1
inactive: T-47D breast 84.3% | BT-549 breast 102% | MDA-MB-435 melanoma 102% | SW-620 colon 102% | MCF7 breast 92.8% | HCC-2998 colon 102% | KM12 colon 104%
